PubChem BioAssay
Results filed as inconclusive are left out. Activity calls are given as the source filed them. Unless noted, cut-off not given; nearly all actives show AC50 up to about 26 µM.

Assays:
[1] = viability loss in pontine glioma line – cell-based, SU-DIPG-XVII, MIPE5.0, CellTiter-Glo, qHTS, dose response (AID 1347060); conditions: CellTiter-Glo ATP luminescence;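 on AC50: cells exposed to compound for 48 hours before viability readout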
[2] = viability loss in pontine glioma line – cell-based, SU-DIPG-XIII, MIPE5.0, CellTiter-Glo, qHTS, dose response (AID 1347064; cut-off not given, nearly all actives have AC50 up to about 23 µM;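 on AC50: cells exposed to compound for 48 hours before the viability read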); conditions: CellTiter-Glo ATP luminescence
[3] = viability loss in pontine glioma line – cell-based, SU-DIPG-XXV, MIPE5.0, CellTiter-Glo, qHTS, dose response (AID 1347065); conditions: CellTiter-Glo ATP luminescence;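 further: cells exposed to compound for 48 hours before ATP readout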
[4] = growth inhibition of DIPG cells – cell-based, MIPE4.0 library, CellTiter-Glo luminescence, qHTS (AID 1347066; cut-off not given, nearly all actives have AC50 up to about 30 µM;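 further: cells exposed to compound for 48 hours before readout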); conditions: SU-DIPG-VI viability, CellTiter-Glo ATP luminescence
[5] = JHH-DIPG-1 glioma cell viability, MIPE5.0 library, CellTiter-Glo luminescence, qHTS (AID 1347067); conditions: JHH-DIPG-1 glioma viability, CellTiter-Glo ATP luminescence;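 further: cells exposed to compound for 48 hours before readout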
[6] = growth inhibition of DIPG cells – cell-based, MIPE5.0 library, qHTS (AID 1347068; cut-off not given, nearly all actives have IC50 up to about 30 µM;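 on IC50: cells exposed to compound for 48 hours before viability readout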); conditions: SU-DIPG-XXV viability
[7] = viability loss with induced miR-34 in A549 – imaging, A549 dox-inducible miR-34, nuclei and caspase counts, primary screen (AID 1347080;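 active means compounds whose cell count with miR-34 switched on is under 0.7 times the count with it off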); conditions: A549 miR-34 inducible, Hoechst nuclei count, 48 h
[8] = compounds altering HSF1 focus formation in cells – imaging, Selleck Cancer Library (AID 1347162; in the data active means plate-normalised HSF1 focus index below about 0.46); conditions: human cells, HSF1 nuclear foci imaging, at 10 µM; SSMD: measured here: HSF1 foci SSMD mean; cell count: measured here: cell number; plate-normalised HSF1 focus index: stronger effect = lower value
[9] = MELAS cybrid and Rieske KO viability enhancers – cell-based, MELAS cybrids, Rieske KO mouse fibroblasts, CellTiter-Glo, primary screen (AID 1508586;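 active means mean z-score across replicates of 1.96 or higher in either the MELAS or the Rieske mutant cell line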;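 further: z relative to plate mean and SD of compound and empty wells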); conditions: low glucose
[10] = drug combination growth inhibition, ovarian cancer – cell-based, oncology-focused library, rucaparib conditional, profiling panel (AID 1508598;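 active means normalized viability below 100% at a tested concentration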); conditions: patient-derived ovarian cancer cells, CellTiter-Glo viability, 144 h, stronger effect = lower value
[11] = stronger effect = lower value, cell number ratio, induced over uninduced
[12] = measured here: relative caspase fold change +Dox/-Dox
[13] = measured here: total cells with miR-34 induction, stronger effect = lower value
[14] = measured here: total cells without miR-34 induction
[15] = MELAS cybrid survival, CellTiter-Glo 48 h, stronger effect = higher value
[16] = Rieske KO mouse fibroblast survival, CellTiter-Glo 72 h

CN1CCN(c2cccc(Nc3nc4c(-c5ccc(S(C)(=O)=O)cc5)cccn4n3)c2)CC1
5770: cell count [7, 13]
0.00545: z-score [9, 16]
inactive: fold change [7, 11] 0.892 | plate-normalised HSF1 focus index [8] 0.914 | z-score [9, 15] -0.221 | viability ([10]; at 0.000305 µM, OCI-C5x cells, with rucaparib 10 µM, 100% = cells with rucaparib alone) 113% | viability ([10]; at 0.000305 µM, OCI-C5x cells, without rucaparib) 104% | viability ([10]; at 0.000305 µM, OCI-P5x cells, with rucaparib 20 µM, 100% = cells with rucaparib alone) 101% | viability ([10]; at 0.00122 µM, OCI-C5x cells, with rucaparib 10 µM, 100% = cells with rucaparib alone) 115% | viability ([10]; at 0.00122 µM, OCI-C5x cells, without rucaparib) 112% | viability ([10]; at 0.00122 µM, OCI-P5x cells, with rucaparib 20 µM, 100% = cells with rucaparib alone) 109% | viability ([10]; at 0.00488 µM, OCI-C5x cells, with rucaparib 10 µM, 100% = cells with rucaparib alone) 114% | viability ([10]; at 0.00488 µM, OCI-C5x cells, without rucaparib) 123% | viability ([10]; at 0.00488 µM, OCI-P5x cells, with rucaparib 20 µM, 100% = cells with rucaparib alone) 107% | viability ([10]; at 0.00488 µM, OCI-P5x cells, without rucaparib) 104% | viability ([10]; at 0.0195 µM, OCI-C5x cells, with rucaparib 10 µM, 100% = cells with rucaparib alone) 115% | viability ([10]; at 0.0195 µM, OCI-C5x cells, without rucaparib) 125% | viability ([10]; at 0.0195 µM, OCI-P5x cells, with rucaparib 20 µM, 100% = cells with rucaparib alone) 117% | viability ([10]; at 0.0195 µM, OCI-P5x cells, without rucaparib) 107% | viability ([10]; at 0.0781 µM, OCI-C5x cells, with rucaparib 10 µM, 100% = cells with rucaparib alone) 114% | viability ([10]; at 0.0781 µM, OCI-C5x cells, without rucaparib) 129% | viability ([10]; at 0.0781 µM, OCI-P5x cells, with rucaparib 20 µM, 100% = cells with rucaparib alone) 112% | viability ([10]; at 0.313 µM, OCI-C5x cells, with rucaparib 10 µM, 100% = cells with rucaparib alone) 113% | viability ([10]; at 0.313 µM, OCI-C5x cells, without rucaparib) 128% | viability ([10]; at 0.313 µM, OCI-P5x cells, with rucaparib 20 µM, 100% = cells with rucaparib alone) 115% | viability ([10]; at 0.313 µM, OCI-P5x cells, without rucaparib) 111% | viability ([10]; at 1.25 µM, OCI-C5x cells, with rucaparib 10 µM, 100% = cells with rucaparib alone) 115% | viability ([10]; at 1.25 µM, OCI-C5x cells, without rucaparib) 138% | viability ([10]; at 1.25 µM, OCI-P5x cells, with rucaparib 20 µM, 100% = cells with rucaparib alone) 112% | viability ([10]; at 1.25 µM, OCI-P5x cells, without rucaparib) 111% | viability ([10]; at 5 µM, OCI-C5x cells, with rucaparib 10 µM, 100% = cells with rucaparib alone) 110% | viability ([10]; at 5 µM, OCI-C5x cells, without rucaparib) 206%
active: AC50 [1] 16600 nM | AC50 [2] 16600 nM | AC50 [3] 11800 nM | AC50 [4] 23500 nM | AC50 [5] 20900 nM | IC50 [6] 11800 nM | viability ([10]; at 0.000305 µM, OCI-P5x cells, without rucaparib) 90.7% | viability ([10]; at 0.00122 µM, OCI-P5x cells, without rucaparib) 96.6% | viability ([10]; at 0.0781 µM, OCI-P5x cells, without rucaparib) 99.2% | viability ([10]; at 5 µM, OCI-P5x cells, with rucaparib 20 µM, 100% = cells with rucaparib alone) 45% | viability ([10]; at 5 µM, OCI-P5x cells, without rucaparib) 77.6%
6470: cell count [7, 14]
6270: cell count [8]
-2.58: SSMD [8]
0.496: fold change [7, 12]

CN1C/C=C/CCOc2cccc(c2)-c2ccnc(n2)Nc2cccc(c2)C1
active: AC50 [1] 83.3 nM | AC50 [2] 132 nM | AC50 [3] 93.4 nM | AC50 [5] 166 nM

O=C(NCc1ccc(S(=O)(=O)c2cccc(C(F)(F)F)c2)cc1)c1cnc2[nH]ncc2c1
active: AC50 [1] 26.3 nM | AC50 [2] 11.8 nM | AC50 [3] 16.6 nM | AC50 [5] 14.8 nM

CCCCOc1nc(N)c2c(n1)N(Cc1cccc(CN3CCCC3)c1)CC(=O)N2
inactive: outcome [1] | outcome [2] | outcome [3]

COc1cccc2c1c(O)c(C(=O)N(C)c1ccc(C(F)(F)F)cc1)c(=O)n2C
inactive: outcome [1] | outcome [2] | outcome [3] | outcome [5]

COc1cc(-c2nn(C3CCC(N4CCN(C(C)=O)CC4)CC3)c3ncnc(N)c23)ccc1NC(=O)c1cc2ccccc2n1C (stereo not given)
inactive: outcome [4] | outcome [6]
active: AC50 [1] 3720 nM | AC50 [2] 7420 nM | AC50 [3] 4170 nM | AC50 [5] 7420 nM

O=C(Nc1ccc2[nH]nc(-c3ccncc3)c2c1)[C@@H]1CCN(CC(=O)N2CCN(c3ccc(-c4ncccn4)cc3)CC2)C1
active: AC50 [1] 1050 nM | AC50 [2] 1480 nM | AC50 [3] 1050 nM | AC50 [5] 525 nM

O=C(O)/C(S)=C/c1ccc(I)cc1
inactive: outcome [1] | outcome [2] | outcome [3]

C[C@H]1Oc2cc(cnc2N)-c2c(nn(C)c2C#N)CN(C)C(=O)c2ccc(F)cc21
active: AC50 [1] 14800 nM | AC50 [2] 10500 nM | AC50 [3] 9340 nM

Cc1cc(O)c(-c2ccc([C@@H](C)CN)cc2)c2c1[nH]c(=O)c1sccc12
active: AC50 [1] 118 nM | AC50 [2] 148 nM | AC50 [3] 148 nM

O=C(c1ccc(Nc2nc(C3CC3)cn3c(-c4cn[nH]c4)cnc23)c(F)c1)N1CCOCC1
active: AC50 [1] 5250 nM | AC50 [2] 5900 nM | AC50 [3] 3720 nM | AC50 [5] 2630 nM

Nc1nc(N)c2nc(-c3cccc(Cl)c3)c(N)nc2n1
active: AC50 [1] 1320 nM | AC50 [2] 9340 nM | AC50 [3] 8330 nM | AC50 [5] 16600 nM

O=C(O)CCCCC(CCSCc1ccccc1)SCc1ccccc1 (stereo not given)
10600: cell count [7, 14]
0.614: z-score [9, 16]
9470: cell count [7, 13]
0.838: fold change [7, 12]
inactive: outcome [1] | outcome [2] | outcome [3] | outcome [4] | outcome [5] | outcome [6] | fold change [7, 11] 0.896 | z-score [9, 15] -0.291

Cc1ccc(C(=O)OCc2ccc([C@@H](CN)C(=O)Nc3ccc4cnccc4c3)cc2)c(C)c1
active: AC50 [1] 12900 nM | AC50 [2] 14400 nM | AC50 [3] 9100 nM

O=C(NO)c1cnc(N2C[C@H]3C[C@@H]2CN3c2cc(C(F)(F)F)ccn2)nc1
active: AC50 [1] 2630 nM | AC50 [2] 1180 nM | AC50 [3] 742 nM | AC50 [5] 1480 nM

Cc1ccc(NC(=O)c2ccc3c(c2)OCCO3)cc1NC(=O)c1ccc2nc(OCCN3CCCC3)ccc2c1
active: AC50 [1] 129 nM | AC50 [2] 229 nM | AC50 [3] 64.5 nM | AC50 [5] 204 nM

CCO[C@@H]1OC(=O)C[C@@H]1NC(=O)[C@@H]1CCCN1C(=O)[C@@H](NC(=O)c1ccc(N)c(Cl)c1)C(C)(C)C
inactive: outcome [2] | outcome [3] | outcome [4] | outcome [5] | outcome [6]
active: AC50 [1] 23500 nM

CNS(=O)(=O)Nc1nccc(Cc2c(C)c3ccc(Oc4ncccn4)cc3oc2=O)c1F
active: AC50 [1] 1480 nM | AC50 [2] 1180 nM | AC50 [3] 2350 nM | AC50 [5] 1050 nM

O=c1sn(-c2cccc3ccccc23)c(=O)n1Cc1ccccc1
active: AC50 [1] 23500 nM | AC50 [2] 13200 nM | AC50 [3] 14800 nM | AC50 [5] 3720 nM

CCN(CC)CCNC(=O)c1c(C)[nH]c(/C=C2/C(=O)Nc3ccc(-c4csc(-c5ccccc5)n4)cc32)c1C
active: AC50 [1] 3320 nM | AC50 [2] 2950 nM | AC50 [3] 4680 nM | AC50 [5] 2950 nM
